# Source: PubChem BioAssay
# Activity calls are given as the source filed them.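 The calls were made as follows, unless noted: active = NADPH fluorescence slope more negative than the mean of all samples by about 3 SD, 99.7% confidence; inactive = the rest.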
# Assays:
# [1] = inhibitors of TNFa-induced NFkB p65 translocation, primary screen, imaging, HUVEC, MLSMR starter and 10KST1 sets (AID 438;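 active = inhibition above 20% together with a positive visual image hit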;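 also: compound added about 3h40 before a 20 min TNFalpha stimulation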;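 as to inhibition: signal is the nuclear over cytoplasmic p65 intensity ratio per well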); details: HUVEC TNFa-induced p65 nuclear translocation; cell count: measured here: nuclei count (cytotoxicity indicator), at 2.08 µM; inhibition: at 2 µM, stronger effect = higher value, 0% TNFa-plus-vehicle, 100% no-TNFa wells
# [2] = inhibitors of mutant huntingtin aggregation, primary screen, imaging, exon1htt(103Q)mCFP cells, high-content imaging (AID 483;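 active = visual image review flags a hit and inhibition of aggregation exceeds 20%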;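 also: compound exposure lasted 3 days before fixation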;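 as to nuclei count: percent of the per-plate median nuclei count of sample wells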); details: exon1htt(103Q)mCFP cell line, aggregate imaging, at 2 µM; inhibition of aggregation: stronger effect = higher value; nuclei count: measured here: cell count, toxicity
# [3] = inhibitors of E-selectin induction by TNFa, primary screen, imaging, HUVEC, immunofluorescence, MLSMR starter and 10KST1 sets (AID 487;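 active = visually confirmed hit in the image check and inhibition above 20%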;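 as to inhibition: signal is fraction of cell area covered by stained E-selectin grains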;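 as to nuclei count: 100% = median nuclei count of all wells on the same plate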); details: HUVEC TNFalpha-induced E-selectin immunofluorescence imaging, at 2 µM; inhibition: stronger effect = higher value; nuclei count: measured here: cell number, toxicity
# [4] = molecular target: Voltage-gated potassium channel subunit beta-2 (Rattus norvegicus) (UniProt P62483); test: KvBeta enzyme negative modulators, primary screen, biochemical, NADPH fluorescence (AID 622;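 active = fluorescence slope higher than the sample average by over 3 SD, cut at about -0.22 in these data, passing the limit was not always enough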;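 also: slope of raw intensity against log time taken from 70 to 1610 s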); details: recombinant KvBeta, 4-cyanobenzaldehyde reduction, at 10 µM, stronger effect = higher value
# Sequence of Voltage-gated potassium channel subunit beta-2 (Rattus norvegicus) (P62483 whole entry, looked up): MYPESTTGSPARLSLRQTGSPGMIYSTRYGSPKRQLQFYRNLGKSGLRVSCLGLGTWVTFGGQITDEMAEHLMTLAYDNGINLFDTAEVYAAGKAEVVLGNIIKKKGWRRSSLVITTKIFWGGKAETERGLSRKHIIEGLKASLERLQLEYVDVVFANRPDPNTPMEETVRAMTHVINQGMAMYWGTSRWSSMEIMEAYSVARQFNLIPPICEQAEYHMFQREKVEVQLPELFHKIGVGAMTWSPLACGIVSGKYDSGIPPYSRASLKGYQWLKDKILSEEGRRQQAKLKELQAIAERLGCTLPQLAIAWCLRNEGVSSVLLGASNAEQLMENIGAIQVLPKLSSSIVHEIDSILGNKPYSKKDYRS
# [5] = molecular target: Voltage-gated potassium channel subunit beta-2 (Rattus norvegicus) (UniProt P62483); test: KvBeta positive modulators, primary screen, biochemical, NADPH fluorescence (AID 623); details: Recombinant KvBeta, NADPH fluorescence decrease slope, 10 min; at 10 µM; stronger effect = lower value;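 also: fluorescence intensity change per second fitted from 20 to 320 s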
# [6] = molecular target: Alpha-2C adrenergic receptor (Homo sapiens) (UniProt P18825); test: modulators of alpha2C/GIRK thallium flux, primary screen, cell-based, HEK293 alpha2C/GIRK1/2 (AID 624;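 active = fluorescence slope after compound addition differing from the mean of all screened samples at 99.7% confidence, in either direction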;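 also: slope of fluorescence ratio to pre-addition baseline per second over 15 to 24 s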); details: thallium flux BTC fluorescence, at 10 µM, actives lie on both sides
# Sequence of Alpha-2C adrenergic receptor (Homo sapiens) (P18825 whole entry, looked up): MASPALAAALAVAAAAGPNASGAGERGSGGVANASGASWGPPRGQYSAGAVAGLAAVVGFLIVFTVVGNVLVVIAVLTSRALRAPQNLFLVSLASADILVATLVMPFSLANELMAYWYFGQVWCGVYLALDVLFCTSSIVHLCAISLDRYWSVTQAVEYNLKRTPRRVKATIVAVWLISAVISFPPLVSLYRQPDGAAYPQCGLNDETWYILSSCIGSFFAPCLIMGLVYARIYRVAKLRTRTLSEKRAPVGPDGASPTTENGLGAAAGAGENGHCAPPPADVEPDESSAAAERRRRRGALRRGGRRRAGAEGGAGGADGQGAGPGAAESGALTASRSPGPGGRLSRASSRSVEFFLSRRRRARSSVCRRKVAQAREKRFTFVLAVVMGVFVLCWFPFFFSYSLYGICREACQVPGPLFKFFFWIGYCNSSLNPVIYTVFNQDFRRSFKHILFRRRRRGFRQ
# [7] = inhibitors of Sendai virus-induced IRF3 signaling, primary screen, TLR/RLR signaling modifier project, cell-based, Sendai virus stimulus, luciferase, 10K MLSCN set (AID 602276;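 active = inhibition at or above 50% at 10 µM; inactive = inhibition below 50%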;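 also: firefly luciferase from ISG56 promoter only with Renilla not read in this screen; 0% = Sendai virus plus DMSO and 100% = medium plus DMSO without virus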); details: HEK293 RL24 IRF3 luciferase reporter, at 10 µM, stronger effect = higher value
# [8] = inhibitors of poly I:C-induced TLR3 signaling, primary screen, cell-based, poly I:C stimulus, luciferase, 10K MLSCN set (AID 602277;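 active = inhibition of the reporter signal at or above 50%; inactive = inhibition below 50%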); details: HEK293-TLR3 RL24 IRF3 luciferase reporter, at 10 µM, stronger effect = higher value
SMILES,cell count [1],inhibition [1],inhibition of aggregation [2],nuclei count [2] [%],inhibition [3],nuclei count [3] [%],fluorescence slope [4],NADPH fluorescence slope [5],slope [6],inhibition [7],inhibition [8]
O=C(NC1CCCCC1)C1CCCN1C(=O)NCc1ccccc1 (centres undefined),317,3.4% (inactive),7.5% (inactive),106,-33.5% (inactive),120,-0.43 (inactive),-5.2e-05 (inactive),0.00543 (inactive),5.02% (inactive),10.2% (inactive)
CCCS(=O)(=O)N1CCN(C(=O)c2cccs2)CC1,559,7.2% (inactive),5.4% (inactive),91,-58.9% (inactive),102,-0.622 (inactive),-3.8e-05 (inactive),0.00496 (inactive),13.1% (inactive),3.31% (inactive)
CCOC(=O)N1CCC(N(CCCOC)C(=O)Nc2ccc(CC)cc2)CC1,574,2.2% (inactive),-21.3% (inactive),106,12.1% (inactive),93.2,-0.531 (inactive),-2.6e-05 (inactive),0.00487 (inactive),4.87% (inactive),9.22% (inactive)
CCOC(=O)C(NCc1ccccc1OC)(NC(C)=O)C(F)(F)F (centres undefined),279,-1.5% (inactive),14.4% (inactive),97.8,-72.8% (inactive),125,-0.616 (inactive),-5.3e-06 (inactive),0.00702 (inactive),5.22% (inactive),4.4% (inactive)
O=C(c1cc(S(=O)(=O)N2CCOCC2)ccc1F)N1CCCc2ccccc21,555,-26.9% (inactive),-9.6% (inactive),102,-44.9% (inactive),140,-0.382 (inactive),-4.2e-05 (inactive),0.00518 (inactive),12.6% (inactive),27.4% (inactive)
O=C(Nc1ccc(Cc2ccc(NC(=O)N3CCOCC3)cc2)cc1)N1CCOCC1,494,-2% (inactive),15.7% (inactive),61.1,30.5% (inactive),82.3,-0.416 (inactive),-2.3e-05 (inactive),0.0036 (inactive),0.542% (inactive),-1.84% (inactive)
CCOC(=O)N1CCN(C(=O)c2c(-c3ccccc3)noc2C)CC1,816,0% (inactive),-5.9% (inactive),107,-27.3% (inactive),106,-0.421 (inactive),-4.8e-05 (inactive),0.00537 (inactive),14% (inactive),31.9% (inactive)
COP(C)(=O)c1c(C)nn(-c2ccccc2)c1C (centres undefined),558,6.8% (inactive),-0.1% (inactive),95.4,-11.2% (inactive),112,-0.424 (inactive),-2.1e-06 (inactive),0.00629 (inactive),8.87% (inactive),37.6% (inactive)
CCn1c(SCC(=O)Nc2cc(NC(C)=O)ccc2OC)nnc1-c1ccccn1,630,6.5% (inactive),3.4% (inactive),89.9,51.6% (inactive),92.7,-0.541 (inactive),1.5e-05 (inactive),0.00559 (inactive),10.3% (inactive),8.37% (inactive)
COc1cccc(C2CC(c3ccc(C)cc3)n3nc(N)nc3N2)c1 (centres undefined),510,-0.9% (inactive),-5.2% (inactive),106,-34.1% (inactive),106,-0.615 (inactive),-2.8e-06 (inactive),0.00794 (inactive),9.08% (inactive),24.7% (inactive)
CN=C(Nc1cc(C)nn1-c1ccccc1)c1ccccc1,455,0.5% (inactive),-5.8% (inactive),114,23% (inactive),90.5,-0.519 (inactive),-2.6e-05 (inactive),0.00474 (inactive),12.8% (inactive),17.1% (inactive)
Cc1cc(C)cc(NC(=O)CSc2nnc(Cc3cccn3C)n2-c2ccc(F)cc2)c1,479,4% (inactive),36.9% (inactive),12.9,39.4% (inactive),96.5,-0.519 (inactive),-2e-05 (inactive),0.00611 (inactive),13.7% (inactive),25.8% (inactive)
Cc1ccccc1-n1nnnc1SCC(=O)Nc1ccc(S(=O)(=O)N2CCCC2)cc1,675,-5.5% (inactive),11% (inactive),96.4,-1% (inactive),110,-0.534 (inactive),1.4e-05 (inactive),0.00566 (inactive),23.8% (inactive),24.1% (inactive)
O=C(NCc1cccs1)C1CCCN(c2ncccn2)C1 (centres undefined),404,-3% (inactive),13.4% (inactive),96.8,-10.2% (inactive),123,-0.5 (inactive),-1.3e-05 (inactive),0.00547 (inactive),12.7% (inactive),9.11% (inactive)
O=C(Nc1ccc(N2CCOCC2)cc1)C1CC1,344,3.5% (inactive),25% (inactive),83.9,-16.5% (inactive),121,-0.39 (inactive),-2.3e-05 (inactive),0.00566 (inactive),6.17% (inactive),-13.8% (inactive)
CC(C)c1nnc(NC(=O)c2cnccn2)s1,425,-0.5% (inactive),-3.7% (inactive),103,-38.5% (inactive),105,-0.479 (inactive),-4.7e-05 (inactive),0.00644 (inactive),-7.98% (inactive),-13.6% (inactive)
O=C(Cn1c(=O)sc2ccccc21)NCCOc1ccccc1F,780,-12% (inactive),-3.1% (inactive),104,36.2% (inactive),108,-0.514 (inactive),-9e-06 (inactive),0.00676 (inactive),0.0246% (inactive),6.19% (inactive)
COC(=O)c1ccc(Cl)c(NC(C)=O)c1,367,1.8% (inactive),-20.6% (inactive),110,-48.4% (inactive),78.5,-0.433 (inactive),-4.1e-05 (inactive),0.00415 (inactive),4.64% (inactive),34.3% (inactive)
CN1CC=C2C(C#N)=C(N)C(C#N)(C#N)C(Cc3ccccc3)C2C1 (centres undefined),556,10% (inactive),0.5% (inactive),81.2,-7.7% (inactive),102,-0.507 (inactive),-2.1e-05 (inactive),0.0052 (inactive),4.84% (inactive),8.81% (inactive)
